Bioassay records: PubChem, The Scripps Research Institute Molecular Screening Center
Most compounds without a hit are left out; they make up all but 4.6% or so of the library.
DAX1 inh-1 – inhibitors of human orphan nuclear receptor DAX1 (NR0B1); inhibition, % at 6.75 µM; actives 0.99% (n = 340,000); P51843; HEK293 Gal4-DAX1 luciferase reporter, luminescence;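 active = inhibition above the mean over all tested compounds plus 3 SD, cut at about 4.2% in these data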;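 note: inhibition shows as a rise in luminescence from relieved DAX1 repression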
ssDAF12 agonist – activates DAF-12 receptor from parasite S. stercoralis. HEK293 ssDAF-12/GRIP1 lit1-tk-luc reporter, luminescence; % of 3 µM dafachronic acid response. AID 652126. actives 1% (n = 370,000). activation, % at 6.8 µM;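 active = activation above the mean over all tested compounds plus 3 SD, cut at about 0.9% in these data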
hgDAF-12 ag – agonists of H. glycines DAF-12 nuclear receptor; HEK293 GAL4-hgDAF12 UAS-luciferase reporter, agonist luminescence; normalized to butyrate control; activation, % at 6.8 µM; actives 1.8% (n = 370,000); AID 687014;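 active = activation above a cutoff set at the mean of all screened compounds plus 3 SD, cut at about 10% in these data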
Wee1 stabilizer – inhibitors of human Wee1 degradation; P30291; HeLa Luc-Wee1K328M stability, luciferase luminescence; 100% = proteasome inhibitor MG132 effect; reporter increase, % at 5 µM; actives 1.2% (n = 220,000); AID 1321;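 active = activation above the mean of all tested compounds plus 3 SD, set per screening run, cut at about 8.8% in these data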;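 note: cells exposed to compound for 20 h before luminescence read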
Target sequence (P30291 whole entry K328M): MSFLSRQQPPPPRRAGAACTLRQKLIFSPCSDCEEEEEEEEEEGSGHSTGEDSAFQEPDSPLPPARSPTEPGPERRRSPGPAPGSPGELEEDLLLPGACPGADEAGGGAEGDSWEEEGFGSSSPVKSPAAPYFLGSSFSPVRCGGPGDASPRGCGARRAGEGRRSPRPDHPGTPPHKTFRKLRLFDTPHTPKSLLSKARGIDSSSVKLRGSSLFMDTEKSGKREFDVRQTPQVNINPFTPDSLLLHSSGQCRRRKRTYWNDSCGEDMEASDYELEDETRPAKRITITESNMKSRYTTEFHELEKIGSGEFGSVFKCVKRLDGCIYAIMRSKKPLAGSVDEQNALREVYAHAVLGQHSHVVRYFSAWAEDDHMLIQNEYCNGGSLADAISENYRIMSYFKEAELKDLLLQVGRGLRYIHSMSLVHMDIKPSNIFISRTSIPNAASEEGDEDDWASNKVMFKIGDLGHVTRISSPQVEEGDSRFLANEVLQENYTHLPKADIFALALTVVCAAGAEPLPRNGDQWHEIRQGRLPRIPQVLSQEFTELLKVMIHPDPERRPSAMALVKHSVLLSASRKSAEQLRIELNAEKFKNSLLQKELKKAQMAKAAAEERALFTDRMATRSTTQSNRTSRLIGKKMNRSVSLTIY
hcDAF12 agonist – H. contortus DAF-12 activation, primary screen | HEK293 hcDAF-12 lit1-tk-luc reporter, luminescence; 0% DMSO, 100% Δ7-dafachronic acid | activation, % at 6.8 µM | actives 1.4% (n = 370,000) | AID 652067;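 active = activation above the mean of all tested compounds plus 3 SD, cut at about 5.5% in these data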
DAX1 inh-2 – DAX1 (NR0B1) inhibition, primary screen; AID 652010; HEK293T StAR-luciferase reporter, SF-1/DAX-1 repression relief; actives 1.1% (n = 370,000); inhibition, % at 6.8 µM;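 active = inhibition above the mean over all tested compounds plus 3 SD, cut at about 3.6% in these data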;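 note: higher inhibition means more luminescence from relief of DAX-1 repression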
Hits are given with their value; – = inactive; · = no result given.

SMILES	DAX1 inh-1	ssDAF12 agonist	hgDAF-12 ag	Wee1 stabilizer	hcDAF12 agonist	DAX1 inh-2
CCCOc1cccc(C2C(C(=O)c3ccc(C)o3)=C(O)C(=O)N2CCN2CCOCC2)c1 (centres undefined)	–	–	–	·	5.8	–
CCOc1ccc(CN(C)CC(=O)Nc2cc(OC)c([N+](=O)[O-])cc2C)cc1	–	1.2	–	–	–	–
COc1ccc2[nH]c(-c3ccccc3)cc2c1	4.2	–	–	–	6.1	–
COc1ccc(NC(=O)C(=O)NCCCO)cc1Cl	4.5	–	–	–	–	–
CCOC(=O)C(C)Sc1ccc2nnc(CCNS(=O)(=O)c3ccccc3)n2n1 (centres undefined)	5.8	–	–	–	–	–
COc1cc(/C=N/NS(=O)(=O)c2ccc(C)cc2)ccc1OCc1cccc(C(=O)O)c1	–	–	10.5	–	–	–
CC(=O)Nc1sc2c(c1-c1nc3ccccc3s1)CCN(C(C)=O)C2	·	–	–	·	6.2	·
CN(C)/N=C/c1ccc(OS(=O)(=O)c2ccccc2)cc1	–	–	11	–	–	–
COC(=O)c1sc2nc(-c3ccco3)ccc2c1N	–	–	11	–	–	–
Cc1cccc(C)c1NC(=O)C1C(c2ccc3c(c2)OCO3)=Nc2ccccc2N1C(=O)c1ccccc1 (centres undefined)	·	–	–	·	–	–
Cc1ccc(/C=C/C(=O)Nc2cccnc2)o1	–	1.0	–	–	–	–
C(=C\c1ccccn1)/c1ccccn1	–	–	–	–	–	–
Cc1cc(C)c(C)c(S(=O)(=O)Nc2ccccc2C(=O)NN2CCOCC2)c1C	–	–	–	·	–	–
CN(C)CCN(CC1CCCN(Cc2ccccc2F)C1)C(=O)c1ccc(Cl)cc1 (centres undefined)	–	–	–	·	–	–
O=C(CSc1nnc(-c2ccc3c(c2)OCO3)o1)Nc1ncc(C(F)(F)F)cc1Cl	–	–	–	–	–	–
CCOc1cc(/C=C(/C#N)c2nc3ccccc3[nH]2)ccc1Oc1ccc([N+](=O)[O-])cn1	–	–	–	–	5.8	–
O=C(Nc1ccc2c(c1)CCC2)C1COc2ccccc2O1 (centres undefined)	–	–	12	–	–	–
CC1CN(C(=O)COC(=O)c2cccc(S(=O)(=O)N3CCc4ccccc43)c2)CC(C)O1 (centres undefined)	–	–	–	·	–	–
O=C(/C=C/c1ccco1)N1CCCC(c2ccccc2)C1 (centres undefined)	–	–	–	–	–	–
COc1cccc(-c2cc3nc4c(c(NCC(C)(C)CN(C)C)n3n2)CCCC4)c1	4.3	–	–	–	–	–
O=C(Nc1ccc(F)c(F)c1)c1ccc2c(c1)OCO2	–	–	–	–	–	–
Cc1onc(-c2ccccc2Cl)c1C(=O)N1CCCCCC1	–	–	–	·	–	–
Cc1c(NC(=O)C2CCCN(S(=O)(=O)c3c(C(C)C)cc(C(C)C)cc3C(C)C)C2)c(=O)n(-c2ccccc2)n1C (centres undefined)	·	–	–	·	–	–
COc1ccc(-n2c(Cc3cc(=O)[nH]c(=O)[nH]3)nnc2SCC(=O)N2CCC(C)CC2)cc1	–	–	–	–	–	–
COC(=O)[C@H]1C[C@@]2(C)c3ccccc3N(S(=O)(=O)c3ccccc3)[C@H]2N1C(=O)CNC1CCCCC1	·	–	–	·	–	–
SMILES	DAX1 inh-1	ssDAF12 agonist	hgDAF-12 ag	Wee1 stabilizer	hcDAF12 agonist	DAX1 inh-2
C=CCNCc1ccc(OC)cc1OC	·	–	–	·	–	–
C/C(=N/Nc1ccccc1[N+](=O)[O-])c1ccc([N+](=O)[O-])cc1	–	–	–	·	6.4	–
COCCn1c(-c2ccc(NC(C)=O)cc2)nc2c1c(=O)[nH]c(=O)n2CC(C)C	–	–	–	·	–	–
Cc1ccc2nc(-c3ccc(SCC(=O)Nc4nnc(C)s4)nc3)[nH]c2c1	–	–	–	–	5.7	4.3
O=C1CCC(C(=O)OCC(=O)c2c[nH]c3ccccc23)=NN1	–	–	–	–	5.6	–
COC(=O)CSc1nnc(Cc2ccccc2)n1-c1ccc(C)cc1	–	–	–	–	–	–
COC(=O)N/N=C1\CCCc2c(C)cc(C)cc21	4.3	–	–	–	–	–
COc1ccc(NC(=O)c2ccccc2F)cc1Cl	–	–	11	–	–	–
Cc1ccc(-c2cc(C(F)F)n3ncc(C(=O)N4CCCCC4c4cccnc4)c3n2)cc1 (centres undefined)	4.5	–	–	–	5.7	–
CC(C)NC(=O)c1cc2ccccc2o1	5.1	–	–	–	–	–
CCOc1ncccc1C(=O)Nc1cc2c(cc1Br)OCCO2	–	–	–	·	–	–
CN(C)/C=C/C(=O)c1ccc(Oc2ncccn2)cc1	–	–	–	–	–	–
Fc1ccc(OCc2nc3ccccc3s2)cc1	–	1.1	11.3	–	6.2	–
COC(=O)CSc1ccc2nnc(CCNS(=O)(=O)c3ccccc3)n2n1	–	–	–	–	–	–
CCN(CC)c1ccc(/C=N/NC(=O)c2ccoc2C)c(O)c1	–	–	12	–	–	–
CCOc1c2ccc(C(=O)NCCc3cccs3)cc2nn1CC	–	–	11.9	–	–	–
CCc1cc(=O)oc2cc(C)cc(OCC(=O)N3CCC(C(=O)NC(C)C)(c4ccccc4)CC3)c12	–	–	–	·	–	–
O=C1c2c(-c3ccc(Br)cc3)noc2CCN1Cc1cn(-c2ccccc2)nn1	·	–	–	·	–	–
CCc1ccc(Nc2ccc(S(=O)(=O)N3CCOCC3)cc2[N+](=O)[O-])cc1	–	–	–	9.7	–	–
N/C(=N\NS(=O)(=O)c1ccccc1)c1ccccn1	–	–	–	·	–	–
Cc1ccc(-c2c(NC(=O)Nc3ccccc3)nc3ncccn23)cc1	·	–	–	·	–	–
COc1ccc(N2CCN(C(=O)c3cc(S(=O)(=O)N4CCCCCC4)ccc3OC)CC2)cc1	–	–	–	·	–	–
O=C(Nc1ccc(Br)c(Cl)c1)c1ccco1	–	–	11	–	–	–
CC[N+]1(C)CCC(O)(/C=C/c2ccccc2)C(C(=O)/C=C/c2ccccc2)C1 (centres undefined)	–	–	–	·	–	–
COc1cccc(NC(=O)COC(=O)c2sccc2C)c1	6.2	–	13.1	·	6.4	3.7
COc1ccccc1/C=C/C(=O)OCC(=O)NC1CCS(=O)(=O)C1 (centres undefined)	–	–	–	·	–	–
Cc1ccc(OCC(=O)OCC(=O)N2c3ccccc3CC2C)cc1C (centres undefined)	–	–	–	·	–	–
COc1ccc(-c2nc3ccc([N+](=O)[O-])cc3[nH]2)cc1	–	1.8	19	–	6.3	4.5
O=C(Cc1cccc(NC(=O)C2CCCN(C(=O)c3ccccc3)C2)c1)Nc1ccc(C(=O)N2CCOCC2)cc1 (centres undefined)	–	–	–	·	–	–
